Records with an inconclusive call do not appear. Unmarked numbers belong to inactive results. The source made the active and inactive calls. Calls come from the whole dose curve; as a rule, active = well fitted cell-killing curve with a large enough effect in the repeat runs; inconclusive = weak or mixed curves, or effect the other way; inactive = no such curve, though single readings can be large or run the other way.
Test: qHTS assay to identify small molecule agonists of the farnesoid-X-receptor (FXR) signaling pathway - cell viability counter screen (AID 743218); note: nearly all actives have a fitted effect of over 45% in size
Settings: FXR-bla HEK293T viability, CellTiter-Glo luminescence, 16 h; series mostly up to 62.6 µM; viability change, negative = cytotoxic: at the top concentration
Description: U.S. Tox21 Program National Center for Advancing Translational Sciences [NCATS] NIH Chemical Genomics Center [NCGC] U.S. Environmental Protection Agency [EPA] National Institutes of Environmental Health Sciences [NIEHS] National Toxicology Program [NTP] U.S. Food and Drug Administration [FDA] Tox21 Assay Overview: The farnesoid-X-receptor (FXR), a nuclear hormone receptor, is highly expressed in liver, intestine, kidney and adrenal cortex. Natural ligands of FXR are the bile acids (Cholic acid, Chenodeoxy cholic acid etc). FXR is an important regulator of diverse metabolic pathways, including the bile acid homeostasis, lipid and glucose metabolisms. FXR regulates the expression of target genes by binding either as a monomer or as a heterodimer with the retinoid X receptor (RXR). Numerous studies have reported that FXR exerts protective function during cholestasis, diabetes, liver regeneration, and cancer. To identify compounds that activate FXR signaling, GeneBLAzer FXR-UAS-bla HEK 293T cell line (Invitrogen, Carlsbad, CA) containing a beta-lactamase reporter gene under the control of a UAS response element was used to screen the Tox21 10K compound library. The cytotoxicity of the Tox21 compound library against the FXR-bla cell line was tested in parallel by measuring the cell viability using CellTiter-Glo assay in the same wells.
Tox21 Assay Protocol Summary: FXR-bla cells were dispensed at 5000 cells/5uL/well in 1536-well black wall/clear bottom plates using a Multidrop Combi (Thermo Fisher Scientific, Waltham, MA) dispenser. After the assay plates were incubated at 37 C and 5% CO2 for 5 h, 23 nL of compounds dissolved in DMSO, positive controls or DMSO only was transferred to the assay plate by a Pintool station (Kalypsys, San Diego, CA). The assay plates were incubated at 37C for 16 h. After 1 uL of LiveBLAzerTM B/G FRET substrate was added using a Bioraptr Flying Reagent Dispenser (FRD) workstation (Beckman Coulter, Indianapolis, IN), the plates were incubated at room temperature for 2 h, and fluorescence intensity was measured by an Envision plate reader (PerkinElmer, Shelton, CT). For cell viability readout that measures cytotoxicity, 4uL/well of CellTiter-Glo reagent was added into the assay plates using a Bioraptr FRD. After 30 min incubation at room temperature, the luminescence intensity in the plates was measured using a ViewLux plate reader (PerkinElmer).
% is set by controls: 0 for no effect and ±100 for the full control effect; potency is the fitted concentration of half-maximal effect.

Question: Which “viability change, negative = cytotoxic” value does the source give for `Cc1ccc2c(Br)cc(Br)c(O)c2n1` here?
Answer: 3.78%

Question: With `Oc1cccc(Nc2ccccc2)c1` as the molecule, how does the “viability change, negative = cytotoxic” value read?
Answer: 30.1% [at 81.1 µM]

Question: With `CC(C)=CCC/C(C)=C/CC/C(C)=C/CCC(=O)OC/C=C(\C)CCC=C(C)C` as the molecule, how does the “viability change, negative = cytotoxic” value read?
Answer: -1.01%

Question: With `O=C1c2ccccc2C(=O)c2c(O)c(O)cc(O)c21` as the molecule, how does the “viability change, negative = cytotoxic” value read?
Answer: -5.36%

Question: For `CC1(C)[C@@H](OC(=O)CCC(=O)O)CC[C@]2(C)[C@H]3C(=O)C=C4[C@@H]5C[C@@](C)(C(=O)O)CC[C@]5(C)CC[C@@]4(C)[C@]3(C)CC[C@@H]12`, which “viability change, negative = cytotoxic” value is on record?
Answer: 8.74%

Question: For `N#CCCN(CCO)CCO`, which “viability change, negative = cytotoxic” value is on record?
Answer: -18.3%

Question: With `C=C(C)CCCC(C)CCO` (stereo not given) as the molecule, how does the “viability change, negative = cytotoxic” value read?
Answer: -10.9%

Question: For `CCCC(=O)C(=O)O`, which “viability change, negative = cytotoxic” value is on record?
Answer: 15.2%

Question: With `CC(=O)OCC(=O)NCCCOc1cccc(CN2CCCCC2)c1` as the molecule, how does the “viability change, negative = cytotoxic” value read?
Answer: -4.67%

Question: For `CN1C(=O)N(c2ccccc2Br)Cc2cnc(Nc3ccc4c(c3)OCC(CO)O4)nc21` (stereo not given), which “viability change, negative = cytotoxic” value is on record?
Answer: -49%

Question: For `CCCCCC#CC(=O)OC`, which “viability change, negative = cytotoxic” value is on record?
Answer: 29.8%

Question: For `CC1(C)S[C@@H]2[C@H](NC(=O)C(c3ccccc3)S(=O)(=O)O)C(=O)N2[C@H]1C(=O)O` (stereo not given in full), which “viability change, negative = cytotoxic” value is on record?
Answer: -2.8%

Question: Which “viability change, negative = cytotoxic” value does the source give for `Cc1ccc(OC(=O)c2ccccc2O)cc1` here?
Answer: -6.21%

Question: Which “viability change, negative = cytotoxic” value does the source give for `COC(=O)CS` here?
Answer: -2.46%

Question: Which “viability change, negative = cytotoxic” value does the source give for `c1csc(SSc2cccs2)c1` here?
Answer: -17.3%

Question: For `CS(=O)(=O)c1ccc(-c2cn3ccccc3n2)cc1`, which “viability change, negative = cytotoxic” value is on record?
Answer: -20.9%

Question: With `C[C@]12CC[C@@H]3c4ccc(O)cc4CC[C@H]3[C@@H]1CC[C@@H]2OC(=O)CCC1CCCC1` as the molecule, how does the Potency read?
Answer: inactive

Question: For `CC1=C(Br)C(=O)C(Br)=C/C1=C(/c1ccccc1S(=O)(=O)O)c1cc(Br)c(O)c(Br)c1C`, which “viability change, negative = cytotoxic” value is on record?
Answer: 0.0858%

Question: Which “viability change, negative = cytotoxic” value does the source give for `CC(=O)OCC[N+](C)(C)C` here?
Answer: 17%

Question: Which “viability change, negative = cytotoxic” value does the source give for `CCC1CO1` (stereo not given) here?
Answer: 2.84%

Question: With `CC(C)Nc1cccnc1N1CCN(C(=O)c2cc3cc(NS(C)(=O)=O)ccc3[nH]2)CC1` as the molecule, how does the “viability change, negative = cytotoxic” value read?
Answer: -10.5%

Question: Which “viability change, negative = cytotoxic” value does the source give for `OC(CCN1CCCC1)(c1ccccc1)C1CCCCC1` (stereo not given) here?
Answer: 13.5%

Question: With `Cc1cccc(O)c1N` as the molecule, how does the “viability change, negative = cytotoxic” value read?
Answer: -4.58% [at 81.1 µM]

Question: For `N#[N+]c1ccc2c(S(=O)(=O)[O-])cccc2c1O`, which “viability change, negative = cytotoxic” value is on record?
Answer: 1.29%

Question: With `O=C(CCCN1CC=C(n2c(=O)[nH]c3ccccc32)CC1)c1ccc(F)cc1` as the molecule, how does the “viability change, negative = cytotoxic” value read?
Answer: -19.6%

Question: With `O=C(O)CCCCCCCCCCCBr` as the molecule, how does the “viability change, negative = cytotoxic” value read?
Answer: -7.45%

Question: With `COC(=O)CCS` as the molecule, how does the “viability change, negative = cytotoxic” value read?
Answer: -9.71%

Question: Which Potency does the source give for `O=c1cc(-c2ccccc2)oc2ccc3ccccc3c12` here?
Answer: 8.71 µM (active)

Question: With `Cc1cc2c(OCC(CNC(C)(C)C)OC(=O)c3ccccc3)cccc2[nH]1` (stereo not given) as the molecule, how does the “viability change, negative = cytotoxic” value read?
Answer: 4.01%

Question: With `CCCCN1CCCC1C(=O)Nc1c(C)cc(C)cc1C` (stereo not given) as the molecule, how does the “viability change, negative = cytotoxic” value read?
Answer: -9.57%

Question: Which “viability change, negative = cytotoxic” value does the source give for `c1cc(N(CC2CO2)CC2CO2)ccc1Cc1ccc(N(CC2CO2)CC2CO2)cc1` (stereo not given) here?
Answer: -8.23%

Question: For `Nc1ncnc2c1ncn2[C@H]1CC[C@@H](CO)O1`, which “viability change, negative = cytotoxic” value is on record?
Answer: -3.44% [at 81.1 µM]

Question: For `CC(C)(c1ccccc1)c1ccccc1`, which “viability change, negative = cytotoxic” value is on record?
Answer: 6.07%

Question: Which “viability change, negative = cytotoxic” value does the source give for `CC=C(Cl)Cl` here?
Answer: 27%

Question: For `CCCCCCCCCCC(=O)O`, which “viability change, negative = cytotoxic” value is on record?
Answer: 10.1% [at 81.1 µM]

Question: For `NCCNCCO`, which “viability change, negative = cytotoxic” value is on record?
Answer: 12.4% [at 81.1 µM]

Question: Which Potency does the source give for `C[C@@H]1CN(CCCn2c3ccccc3c3ccccc32)C[C@H](C)N1` here?
Answer: 15 µM (active)

Question: Which “viability change, negative = cytotoxic” value does the source give for `CC/C=C1/OC(=O)c2ccccc21` here?
Answer: -5.77%

Question: Which “viability change, negative = cytotoxic” value does the source give for `OCCOCC#CCOCCO` here?
Answer: -7.87%

Question: For `Nc1cccc2c1CN(C1CCC(=O)NC1=O)C2=O` (stereo not given), which “viability change, negative = cytotoxic” value is on record?
Answer: 1.42%

Reference: PubChem BioAssay (Tox21)
